From ChEMBL document CHEMBL1961873, “Compounds: GSK PKIS; Assays: Nanosyn kinase panel” (2012)

Columns and labels:
[1] = target: T1, Inhibitor of nuclear factor kappa-B kinase subunit epsilon (Homo sapiens) (UniProt Q14164); conditions: at 1 µM;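 further: reported values are averaged percent inhibition figures against human IKKε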
T1 sequence (whole entry): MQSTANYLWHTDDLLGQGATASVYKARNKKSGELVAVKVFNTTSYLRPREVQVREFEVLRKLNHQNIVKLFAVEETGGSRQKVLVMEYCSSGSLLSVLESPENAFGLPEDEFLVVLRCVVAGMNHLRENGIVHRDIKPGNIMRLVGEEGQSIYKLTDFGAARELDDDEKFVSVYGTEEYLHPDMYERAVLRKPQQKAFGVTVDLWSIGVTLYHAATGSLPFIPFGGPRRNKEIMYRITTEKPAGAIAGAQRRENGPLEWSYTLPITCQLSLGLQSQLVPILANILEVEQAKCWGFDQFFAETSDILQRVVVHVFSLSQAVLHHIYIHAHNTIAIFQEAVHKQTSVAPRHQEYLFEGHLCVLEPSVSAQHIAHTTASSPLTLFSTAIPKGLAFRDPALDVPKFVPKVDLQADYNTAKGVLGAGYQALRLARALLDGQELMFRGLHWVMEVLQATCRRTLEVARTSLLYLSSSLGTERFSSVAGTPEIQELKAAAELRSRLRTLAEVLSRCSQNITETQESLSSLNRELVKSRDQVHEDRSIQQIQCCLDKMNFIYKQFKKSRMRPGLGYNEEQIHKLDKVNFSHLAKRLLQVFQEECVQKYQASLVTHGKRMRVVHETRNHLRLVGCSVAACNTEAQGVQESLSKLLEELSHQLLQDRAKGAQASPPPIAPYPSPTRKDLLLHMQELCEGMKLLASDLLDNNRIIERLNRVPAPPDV

[2] = target: T2, Serine/threonine-protein kinase Nek1 (Homo sapiens) (UniProt Q96PY6); conditions: at 0.1 µM
T2 sequence (whole entry): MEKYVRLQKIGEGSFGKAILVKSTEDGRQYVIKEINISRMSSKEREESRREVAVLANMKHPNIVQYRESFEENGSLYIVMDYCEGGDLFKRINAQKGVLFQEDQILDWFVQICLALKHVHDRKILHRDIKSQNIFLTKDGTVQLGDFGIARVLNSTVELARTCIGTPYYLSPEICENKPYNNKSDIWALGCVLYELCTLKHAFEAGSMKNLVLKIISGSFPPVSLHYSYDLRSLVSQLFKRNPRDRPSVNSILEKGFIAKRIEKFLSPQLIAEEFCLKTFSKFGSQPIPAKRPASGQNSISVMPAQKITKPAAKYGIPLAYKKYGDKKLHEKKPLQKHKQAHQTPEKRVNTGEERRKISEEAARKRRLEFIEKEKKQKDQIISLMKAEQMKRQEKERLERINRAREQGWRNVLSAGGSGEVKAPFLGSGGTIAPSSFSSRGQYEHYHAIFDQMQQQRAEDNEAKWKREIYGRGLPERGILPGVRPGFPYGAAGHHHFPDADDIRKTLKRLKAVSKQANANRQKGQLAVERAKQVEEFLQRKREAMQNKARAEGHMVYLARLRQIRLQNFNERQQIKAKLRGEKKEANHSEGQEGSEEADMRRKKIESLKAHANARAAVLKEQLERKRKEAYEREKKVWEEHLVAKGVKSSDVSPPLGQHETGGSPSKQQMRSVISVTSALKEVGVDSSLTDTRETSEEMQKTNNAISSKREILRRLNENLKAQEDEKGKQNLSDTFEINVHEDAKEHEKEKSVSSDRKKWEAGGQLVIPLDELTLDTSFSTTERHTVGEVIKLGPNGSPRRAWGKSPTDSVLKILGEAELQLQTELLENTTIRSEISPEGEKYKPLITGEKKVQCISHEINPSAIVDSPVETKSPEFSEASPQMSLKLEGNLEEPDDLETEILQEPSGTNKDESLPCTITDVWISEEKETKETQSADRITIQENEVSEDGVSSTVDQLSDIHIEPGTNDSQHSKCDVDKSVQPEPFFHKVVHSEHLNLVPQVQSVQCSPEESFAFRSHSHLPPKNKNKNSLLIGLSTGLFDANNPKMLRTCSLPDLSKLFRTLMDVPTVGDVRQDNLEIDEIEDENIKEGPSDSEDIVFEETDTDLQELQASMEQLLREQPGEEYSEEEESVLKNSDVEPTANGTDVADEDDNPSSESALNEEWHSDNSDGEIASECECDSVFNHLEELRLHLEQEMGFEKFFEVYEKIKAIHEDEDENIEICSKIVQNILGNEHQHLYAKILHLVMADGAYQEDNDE

[3] = target: T2, Serine/threonine-protein kinase Nek1 (Homo sapiens); conditions: at 1 µM
[4] = target: T3, Serine/threonine-protein kinase Nek2 (Homo sapiens) (UniProt P51955); conditions: at 0.1 µM
T3 sequence (whole entry): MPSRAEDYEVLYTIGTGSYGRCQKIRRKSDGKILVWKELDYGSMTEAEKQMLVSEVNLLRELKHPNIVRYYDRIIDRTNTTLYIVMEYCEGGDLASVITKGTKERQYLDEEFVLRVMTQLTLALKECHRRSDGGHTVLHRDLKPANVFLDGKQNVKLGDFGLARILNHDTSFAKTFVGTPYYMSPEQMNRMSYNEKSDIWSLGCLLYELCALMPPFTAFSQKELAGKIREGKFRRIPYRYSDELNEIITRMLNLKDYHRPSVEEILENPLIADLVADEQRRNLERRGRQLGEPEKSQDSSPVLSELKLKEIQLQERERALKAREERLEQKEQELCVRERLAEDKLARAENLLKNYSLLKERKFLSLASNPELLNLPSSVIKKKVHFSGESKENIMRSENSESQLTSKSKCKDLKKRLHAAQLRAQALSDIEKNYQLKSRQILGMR

[5] = target: T3, Serine/threonine-protein kinase Nek2 (Homo sapiens); conditions: at 1 µM
[6] = target: Serine/threonine-protein kinase Nek6 (Homo sapiens) (UniProt Q9HC98); conditions: at 0.1 µM
[7] = target: Serine/threonine-protein kinase Nek6 (Homo sapiens) (UniProt Q9HC98); conditions: at 1 µM
[8] = target: Serine/threonine-protein kinase Nek7 (Homo sapiens) (UniProt Q8TDX7); conditions: at 0.1 µM
[9] = target: Serine/threonine-protein kinase Nek7 (Homo sapiens) (UniProt Q8TDX7); conditions: at 1 µM
[10] = target: T4, Serine/threonine-protein kinase Nek9 (Homo sapiens) (UniProt Q8TD19); conditions: at 0.1 µM;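 further: reported value is the mean percent inhibition of NEK9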
T4 sequence (whole entry): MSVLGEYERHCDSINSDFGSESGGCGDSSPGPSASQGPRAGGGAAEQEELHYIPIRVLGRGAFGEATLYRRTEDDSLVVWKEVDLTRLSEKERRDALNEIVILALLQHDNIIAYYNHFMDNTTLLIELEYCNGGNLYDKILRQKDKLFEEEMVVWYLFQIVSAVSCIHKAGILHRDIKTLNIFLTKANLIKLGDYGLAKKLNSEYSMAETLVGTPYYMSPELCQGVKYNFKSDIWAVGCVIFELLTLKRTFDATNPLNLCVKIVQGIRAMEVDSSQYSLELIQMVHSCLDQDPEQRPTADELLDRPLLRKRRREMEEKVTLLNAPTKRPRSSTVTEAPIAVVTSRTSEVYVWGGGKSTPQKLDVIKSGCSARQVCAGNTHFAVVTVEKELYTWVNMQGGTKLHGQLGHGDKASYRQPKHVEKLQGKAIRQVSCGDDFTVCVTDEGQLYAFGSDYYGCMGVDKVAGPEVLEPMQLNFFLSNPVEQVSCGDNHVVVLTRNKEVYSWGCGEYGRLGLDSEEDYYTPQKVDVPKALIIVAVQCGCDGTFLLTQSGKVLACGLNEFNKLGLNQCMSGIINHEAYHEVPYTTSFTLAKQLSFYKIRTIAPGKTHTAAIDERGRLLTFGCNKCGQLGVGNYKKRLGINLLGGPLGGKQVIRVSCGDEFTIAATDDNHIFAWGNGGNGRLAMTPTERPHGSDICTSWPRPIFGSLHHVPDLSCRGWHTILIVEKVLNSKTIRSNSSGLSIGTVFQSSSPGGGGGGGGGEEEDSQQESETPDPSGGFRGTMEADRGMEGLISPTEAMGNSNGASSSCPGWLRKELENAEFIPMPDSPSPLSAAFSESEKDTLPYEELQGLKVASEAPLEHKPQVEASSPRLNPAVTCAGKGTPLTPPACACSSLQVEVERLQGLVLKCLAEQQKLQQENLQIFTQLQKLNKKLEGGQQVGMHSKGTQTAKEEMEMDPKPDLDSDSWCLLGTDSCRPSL

Sequence of Serine/threonine-protein kinase Nek6 (Homo sapiens) (Q9HC98 whole entry): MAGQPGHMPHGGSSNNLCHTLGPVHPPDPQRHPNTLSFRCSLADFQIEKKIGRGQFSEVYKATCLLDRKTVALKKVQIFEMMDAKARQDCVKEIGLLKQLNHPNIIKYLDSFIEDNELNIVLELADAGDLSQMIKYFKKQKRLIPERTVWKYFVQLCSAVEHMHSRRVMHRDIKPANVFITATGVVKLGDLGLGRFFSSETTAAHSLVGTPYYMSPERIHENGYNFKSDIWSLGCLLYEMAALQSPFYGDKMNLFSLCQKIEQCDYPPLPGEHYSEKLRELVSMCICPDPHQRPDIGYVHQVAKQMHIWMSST
Sequence of Serine/threonine-protein kinase Nek7 (Homo sapiens) (Q8TDX7 whole entry, looked up): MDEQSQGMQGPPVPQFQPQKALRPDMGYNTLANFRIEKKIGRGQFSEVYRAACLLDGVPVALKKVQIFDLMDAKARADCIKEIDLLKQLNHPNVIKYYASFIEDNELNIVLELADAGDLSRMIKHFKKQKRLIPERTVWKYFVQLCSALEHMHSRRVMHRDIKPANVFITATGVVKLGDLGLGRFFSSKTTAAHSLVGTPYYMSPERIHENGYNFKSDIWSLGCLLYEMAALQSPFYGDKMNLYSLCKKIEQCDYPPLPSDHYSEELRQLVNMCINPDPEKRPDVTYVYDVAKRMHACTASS

Compound	inhibition [1] [%]	inhibition [2] [%]	inhibition [3] [%]	inhibition [4] [%]	inhibition [5] [%]	inhibition [6] [%]	inhibition [7] [%]	inhibition [8] [%]	inhibition [9] [%]	inhibition [10] [%]
O=C1NC(=O)C(N2CCc3ccccc32)=C1c1ccc(Cl)cc1	3.58	3.18	2.69	6.49	7.76	-0.04	-0.02	6.9	4.24	5.67
CC(=O)Nc1cccc(C#Cc2cncnc2Nc2ccc(OCc3cccc(F)c3)c(Cl)c2)n1	1.53	-2.25	1.58	-2.96	-1.9	1.43	4.26	-4.17	-3.8	0.45
NC(=O)c1cccc(Nc2nccc(Nc3cccc4[nH]ncc34)n2)c1	21.4	0.79	8.86	-3.63	-1.96	-4.36	-2.96	-1.67	-3.47	-0.63
COc1ccc(-c2ccncc2)cc1C(N)=O	6.43	3.59	6.47	5.42	6.48	-0.26	1.43	3.68	8.72	4.72
Nc1ncnc2occ(-c3ccc(NC(=O)Nc4cc(C(F)(F)F)cc(C(F)(F)F)c4)cc3)c12	5.33	1.24	6.51	3.72	15.5	-0.98	0.99	2.34	0.46	5.43
CCN1CCC(CC(=O)Nc2n[nH]c3nc(-c4cccs4)c(Br)cc23)CC1	-3.61	-1.51	0.77	-1.87	-2.3	-1.1	-2.19	0.31	-4.11	0.24
CS(=O)(=O)Nc1ccc(N/C=C2\C(=O)Nc3ccccc32)cc1	7.71	-1.43	-2.34	-2.87	-3.33	-1.58	-2.98	-4.38	-3.48	-0.57
Nc1nc(-c2ccccn2)c(-c2ccc3ncccc3n2)s1	5.46	2.32	4.91	3.61	2.7	3.95	1.16	3.03	2.77	6.33
COc1cc2ncn(-c3cc(O[C@H](C)c4ccccc4Cl)c(C(N)=O)s3)c2cc1OC	6.91	29.8	67.8	12.1	48.8	2.67	4.93	3.58	4.26	62
COc1cc2ncn(-c3cc(O[C@@H](C)c4ccccc4Cl)c(C(N)=O)s3)c2cc1OC	7.74	4.69	19.3	5.52	10.4	1.03	0.67	3.47	4.57	7.99
NS(=O)(=O)c1ccc(N/N=C2\C(=O)Nc3ccc(C(=O)NCCc4c[nH]cn4)cc32)cc1	19	2.19	-1.06	5.57	5.42	3.45	1.65	4.83	7.05	10.2
CCCN1CCC=C(c2ccc(Nc3nc(Nc4ccccc4C(N)=O)c4cc[nH]c4n3)c(C)c2)C1	10.3	3.93	8.78	6.91	7.52	0.8	5.18	4.64	14	7.78
CN(C)c1cc2c(Nc3ccc4nc(Cc5ccccc5)[nH]c4c3)ncnc2cn1	16.6	2.45	3.05	6.53	8.34	3.19	-0.04	6.44	4.66	14.3
Cc1ccc(NC(=O)c2ccnc(N3CCCC3)c2)cc1-c1ccc(C(=O)NCC2CC2)cc1	5.3	2.74	2.36	5.44	5.04	1.43	0.15	6.37	4.61	5.79
CC1=C(C(=O)Nc2ccc3[nH]ncc3c2)C(c2ccc(Cl)c(Cl)c2)CC(=O)N1 (stereo not given)	-0.94	0.09	-0.51	1.92	1.44	-0.99	-2.51	2.34	3.79	7.85
N#Cc1c(NC(=O)c2cccc3ccccc23)sc2c1CCCC2	1.87	1.19	1.42	3.93	4.37	3.32	1.3	5.78	3.68	5.96
